Assay outcomes: PubChem BioAssay, National Center for Advancing Translational Sciences (NCATS)
Sfp PPTase inh – blocks B. subtilis Sfp PPTase activity; Q9F4F7; Biochemical Sfp PPTase activity, qHTS; Potency, µM, for inactives: largest response in the series, negative = inhibition, usual class: inhibitors; 3.5% of 310,000 active; AID 1490;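 also: the enzyme is Sfp with the accession as filed and its product quenches rhodamine fluorescence; 0% = enzyme reaction without inhibitor and -100% = no enzyme wells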
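Fluorescence-quenching assay with 15 nM Sfp, 5 uM rhodamine-CoA and 12.5 uM BHQ-2-labelled ybbR peptide in pH 7.6 Hepes/MgCl2 buffer. Enzyme was pre-incubated with compound for 15 min at room temperature. Rate was taken from the 30-min fluorescence change (525/598 nm).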
G9a block – G9a (human) methyltransferase inhibition; G9a H3K9 monomethylation, AlphaScreen, 2 h; Potency, µM (highest dose often 102 µM), for the others: at the top dose activity, negative = inhibition, actives largely listed as inhibitors; 8.8% of 350,000 active; AID 504332; also: % is scaled to controls: 0 for no effect and ±100 for the full control effect; nearly all actives have a fitted effect of over 75% in size
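Chemiluminescent proximity detection of H3K9 monomethylation, read after 10 min bead incubation in the dark. Reaction: 20 nM G9a, 500 nM biotin-H3K9 peptide, 20 uM SAM cofactor, 2 h, room temperature, following 15 min enzyme-compound preincubation.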
PLK1 PBD block – inhibitors of human PLK1 polo-box domain binding. P53350. Plk1 PBD binding of FITC phosphopeptide, fluorescence polarization. Potency, µM, for inactives: max response, negative = inhibition, most hits filed as inhibitors. 2.8% of 360,000 active; also: series mostly up to about 57 µM; % is scaled to controls: 0 for no effect and ±100 for the full control effect; nearly all actives have a fitted effect of over 65% in size
JMJD2A Tudor – inhibitors of human JMJD2A Tudor domain; O75164; 4.4% of 390,000 active; Potency, µM (doses to about 114 µM), for inactives: at the highest dose activity change, negative = inhibition, usual class: inhibitors; AlphaScreen JMJD2A-Tudor / H3K4me3 peptide binding; also: % is scaled to controls: 0 for no effect and ±100 for the full control effect; nearly all actives have a fitted effect of over 50% in size
BAZ2B block – inhibitors of human BAZ2B bromodomain; Q9UIF8; 4.4% of 360,000 active; AlphaScreen BAZ2B-H3K14Ac peptide displacement; Potency, µM (top dose mostly 114 µM), without a hit: top-dose activity change, negative = inhibition, hits mostly inhibitors; also: % is scaled to controls: 0 for no effect and ±100 for the full control effect; nearly all actives have a fitted effect of over 60% in size
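BAZ2B (50 nM) with biotin-H3(5-23)K14Ac peptide (50 nM) in PBS pH 7.4, 0.01% Tween-20, preformed 30 min, then compound 30 min at room temperature; top concentration 110uM. AlphaScreen streptavidin donor/nickel chelate acceptor beads (10 ug/mL final), 20 min dark, signal read.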
HP1b chromo inh – inhibitors of HP1-beta chromodomain binding to methylated histone tails; AID 540317; Potency, µM (doses to about 114 µM), without a hit: at the highest dose activity change, negative = inhibition, hits mostly inhibitors; P83916; AlphaScreen HP1-beta / biotin-H3K9me3 peptide binding; 0.56% of 390,000 active; also: nearly all actives have a fitted effect of over 70% in size
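Compound inhibition of the preformed complex between 50 nM HP1-beta and 50 nM biotinylated H3K9me3 peptide was read by AlphaScreen. Buffer was PBS pH 7.4 with 0.01% Tween-20. Incubations ran 30 min at room temperature, with 10 ug/mL donor/acceptor beads.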
Active calls of the source: *; [ ] = another dose, or the depositor's remark. Compounds with a hit are over-represented: about 12% of the library has one in this group of screens. Calls follow the shape of the dose curve; as a rule, active = well fitted curve in the direction sought with a large enough effect; inconclusive = small, poorly fitted or top-dose-only effect, or another doubt; inactive = no such curve, though single readings can be large; an effect the other way counts as inactive or inconclusive. Potency is read from the fitted curve at half-maximal effect.

`CC(C)=CCC/C(C)=C/C=C/C(C)=C/C=C/C(C)=C/C=C/C=C(C)/C=C/C=C(C)/C=C/C=C(\C)CCC=C(C)C` gave Sfp PPTase inh inconclusive and G9a block 20µM*.
N#C/C(C(=O)NCc1ccco1)=C1/SC=C(c2ccccc2)N1c1ccccc1 was read as Sfp PPTase inh 0.3%, G9a block 15.8µM*, PLK1 PBD block 1.2%, JMJD2A Tudor -7.4%, BAZ2B block -3.3% and HP1b chromo inh 35.3%.
For COc1ccc(O[C@H]2C=C[C@@H](c3ccccc3)O[C@H]2COC(=O)CC/C(C)=N/O[C@@H]2O[C@H](COC(C)=O)[C@H](OC(C)=O)[C@H](OC(C)=O)[C@H]2OC(C)=O)cc1 the results were Sfp PPTase inh 4.3%.
Screening CCOc1ccccc1Nc1nc(N)nc(CSc2nccc(C)n2)n1 returned Sfp PPTase inh -6.4%, G9a block -38.4%[12.7 µM], PLK1 PBD block -2.5%, JMJD2A Tudor -9.3%, BAZ2B block 1.2% and HP1b chromo inh 31.9%.
`C/C(CC(=O)NC(C)(C)C)=N\NC(=O)c1ccccc1N` gave Sfp PPTase inh -6.8%, G9a block inconclusive, PLK1 PBD block 23.8µM*, JMJD2A Tudor 39.8µM*, BAZ2B block -20.3% and HP1b chromo inh 4.2%.
Screening Cc1ccc(-c2nc(CS(=O)CC(=O)NC3CCC(C)CC3)c(C)o2)cc1 (stereo not given) returned Sfp PPTase inh inconclusive, G9a block 50.1µM*, PLK1 PBD block inconclusive, JMJD2A Tudor -23.9%, BAZ2B block -24.5% and HP1b chromo inh 3.4%.
CCCn1cc(SCC(=O)Nc2ccc3c(c2)OCO3)c2ccccc21 was read as Sfp PPTase inh 10.2%, G9a block inconclusive, PLK1 PBD block -2.2%, JMJD2A Tudor inconclusive, BAZ2B block inconclusive and HP1b chromo inh 7.5%.
For COc1ccc(C(=O)/C=C(/C)N(C)C)cc1 the results were Sfp PPTase inh 14.0%, G9a block 44.7µM*, PLK1 PBD block -6.0%, JMJD2A Tudor 39.8µM*, BAZ2B block -1.1% and HP1b chromo inh 9.2%.
Screening CCCC(=O)Nc1ccc2nn(-c3ccc(OC)cc3)nc2c1 returned Sfp PPTase inh 0.2%, G9a block -0.1%, PLK1 PBD block 21.2µM*, JMJD2A Tudor inconclusive, BAZ2B block -4.6% and HP1b chromo inh -4.8%.
COc1ccccc1/C=C1\SC(=O)N(CCC(=O)N2CCCCC2CCO)C1=O (stereo not given) was read as Sfp PPTase inh -0.8%, PLK1 PBD block -2.9%, JMJD2A Tudor inconclusive, BAZ2B block inconclusive and HP1b chromo inh 4.3%.
`CC(NC(=O)CCNC(=O)c1ccccc1Cl)c1ccc(-n2ccnc2)cc1` (stereo not given) gave Sfp PPTase inh 12.7%, G9a block -40.8%, PLK1 PBD block 2.8%, JMJD2A Tudor 5.7%, BAZ2B block -18.4% and HP1b chromo inh 36.6%.
`OC(COCc1cccs1)CN1CCCCCC1` (stereo not given) gave Sfp PPTase inh -7.7%, G9a block inconclusive, PLK1 PBD block -13.1%, JMJD2A Tudor inconclusive, BAZ2B block -8.6% and HP1b chromo inh 14.0%.
For C=CCSc1n[nH]c(-c2ccc(OCCC)cc2)n1 the results were Sfp PPTase inh -6.9%, G9a block 4.9%[12.7 µM], PLK1 PBD block -4.9%, JMJD2A Tudor -1.9%, BAZ2B block 8.2% and HP1b chromo inh 57.5%.
O=C(Cn1cncn1)N/N=C/c1ccccc1O was read as Sfp PPTase inh 18.4%, PLK1 PBD block -5.5%, JMJD2A Tudor 56.2µM*, BAZ2B block 79.4µM* and HP1b chromo inh 44.9%.
